Among all 97,000 compounds or so, about 130 (0.13%) were called active. This is one part of a sample in which actives are shown more often than they occur. No stated cut-off is given here; in the data, active means inhibition above about 34% (passing the limit was not always enough); inactive means the rest.
molecular target: Serine/threonine-protein kinase PLK1 (Homo sapiens) (UniProt P53350); assay: blockers of phosphopeptide binding to Plk1 PBD – biochemical, fluorescence polarization, primary screen (AID 693); settings: active compounds read high,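 tested at about 20 µM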
Sequence (P53350 whole entry, looked up): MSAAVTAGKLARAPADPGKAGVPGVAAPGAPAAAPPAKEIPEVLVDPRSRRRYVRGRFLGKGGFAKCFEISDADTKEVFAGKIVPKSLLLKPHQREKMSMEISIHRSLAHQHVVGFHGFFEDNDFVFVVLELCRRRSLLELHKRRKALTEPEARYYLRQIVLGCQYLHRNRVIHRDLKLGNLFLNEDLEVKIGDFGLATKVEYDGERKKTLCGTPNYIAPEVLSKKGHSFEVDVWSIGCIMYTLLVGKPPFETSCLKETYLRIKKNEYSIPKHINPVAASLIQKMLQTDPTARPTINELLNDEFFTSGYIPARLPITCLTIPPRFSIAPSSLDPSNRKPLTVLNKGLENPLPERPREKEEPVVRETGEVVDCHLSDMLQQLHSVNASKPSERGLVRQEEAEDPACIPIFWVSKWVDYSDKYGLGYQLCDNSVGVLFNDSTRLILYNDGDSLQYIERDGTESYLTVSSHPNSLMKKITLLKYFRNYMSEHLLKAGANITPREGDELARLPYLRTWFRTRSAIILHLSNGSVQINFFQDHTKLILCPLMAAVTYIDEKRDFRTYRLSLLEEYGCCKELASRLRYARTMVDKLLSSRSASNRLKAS

inhibition, inactive:
CN(CC(=O)Nc1cccc2c1CCCC2)S(=O)(=O)c1ccc(Cl)cc1 -30%, Cc1nnc(SCC(=O)N/N=C/c2cn(-c3ccccc3)nc2-c2ccc(F)cc2)n1-c1ccccc1 -7.66%, O=C(c1ccco1)N1CCN(C(=O)C2CCCN(S(=O)(=O)c3cccc4nsnc34)C2)CC1 (configuration not stated) -29.8%, Cc1cccc(N(C(=O)c2ccc(CN3CCOCC3)o2)C(C(=O)NC2CCCCC2)c2ccc(F)cc2)c1 (configuration not stated) 10.4%, O=C(N/N=C/c1ccc(O)cc1)/C(=C/c1ccc([N+](=O)[O-])cc1)NC(=O)c1ccccc1 -6.05%, Cc1nn(Cc2ccccc2)c2c1C(c1ccccc1)C(C#N)=C(N)O2 (configuration not stated) 17%, COc1ccc(C2CC(=O)Nc3cc(C)c(C)cc32)c(OC)c1OC (configuration not stated) 3.42%, Cc1csc2ncc(C(=O)N(Cc3ccccc3)c3ccccn3)c(=O)n12 -14.3%, COC(=O)c1c(-c2cccs2)csc1NC(=O)CSc1ncnc2sc(C)c(C)c12 -2.76%, C/C(=N\NS(=O)(=O)c1cccc([N+](=O)[O-])c1)c1cc2ccccc2o1 22%, CC1(C)Cc2cccc(OCC(N)=O)c2O1 0.26%, CCOC(=O)CNC(=O)CSc1nc2cccnc2n1CC 7.16%, CCOC(=O)c1cc2n(c1C)-c1ccccc1C2=O -27.7%, CCOC(=O)C(=O)Nc1nc(-c2ccccc2)c(CC)s1 12.1%, Cc1ccccc1NC(=S)Nc1cccc([N+](=O)[O-])c1 34.5%, Cc1nc2ccccc2c(-c2ccccc2)c1C(=O)c1ccccc1 -0.63%, CCOc1cc(CNCCN(C)C)c(Cl)cc1OCC(=O)NCCc1ccccc1 9.84%, Cc1noc(C)c1C(=O)N1CCOCC1 -11%, CC(C)(C)C(=O)Nc1ccc(C(=O)N/N=C/c2ccccc2OC(=O)c2ccc(Cl)cc2Cl)cc1 44.2%, CC(=O)Nc1ccccc1OC(=O)N1CCOCC1 7.14%, CCC(C)n1c(-c2cc(OC)c(OC)c(OC)c2)nc2nc3ccccc3nc21 (configuration not stated) 14.5%, CS(=O)(=O)N(CC(=O)N1CCN(c2ccc(F)cc2)CC1)C1CCCCC1 -6.27%, CCCc1ccc(OCc2ccc(C(=O)N/N=C/c3cccc([N+](=O)[O-])c3)o2)c(OC)c1 -2.94%, N#Cc1ccsc1NC(=O)CN1CCCCC1 -12.8%, O=c1c2ccccc2nc2n1C(CSc1ccc(Cl)cc1)CN2 (configuration not stated) 23.7%, COc1ccc(NC(=O)Cn2c(-c3ccc(OC)cc3)cn(-c3ccc(C)cc3)c2=O)cc1 4.16%, CN(C)c1ccnc(Oc2ccc(F)cc2)c1C#N -3.95%, COCc1cc(C)nc2sc(C(=O)NC3CCCCC3)c(N)c12 -36.6%, CC1(C)CC(=O)C=C(NCCN2CCNCC2)C1 -22%, CC1(C)CC(CC(=O)O)C(=O)O1 (configuration not stated) -18.7%, O=C(N/N=C/c1ccc(O)c(O)c1)C1c2ccccc2Oc2ccccc21 -30.1%, COc1cc(OC)c(/C=N/NC(=O)c2ccc([N+](=O)[O-])cc2)cc1Br -6.93%, Cc1ccccc1NC(=O)c1ccccc1NS(=O)(=O)c1cccc2cccnc12 4.72%, Cc1ccc(NC(=O)Nc2ccc3oc(C)nc3c2)cc1 8.59%, O=C(Nc1ccc(Cl)cc1)c1cc2nc(C3CC3)cc(C(F)(F)F)n2n1 6.19%, O=C(CCCn1c(SCC(=O)c2ccccc2)nc2ccccc2c1=O)NCC1CCCO1 (configuration not stated) 8.37%, CCCCNC(=O)c1onc(CSc2cccc(OC)c2)c1C(=O)O 25.6%, Cc1nc2c(-c3ccc(F)cc3)c(C)nn2c(C)c1CCC(=O)NCc1ccco1 2.38%, O=C(NC1CCCC1)C(c1ccccn1)N(C(=O)c1csnn1)C1CCCC1 (configuration not stated) -11.5%, COc1ccccc1NC(=O)CC(NCCN(C)C)C(=O)O (configuration not stated) 0.85%, O=C(NCCCN1CCOCC1)c1cnn2c(-c3ccccc3)cc(-c3ccccc3)nc12 -14.2%, C=CCn1c(N)cc(=O)nc1SCC(=O)Nc1cccc2ccccc12 15.4%, Cc1ccc(S(=O)(=O)Oc2ccc(/C=N/NC(=O)c3c(Cl)cnn3C)cc2)cc1 14.5%, CCC1(C)Cc2c(sc3nnn(CC(=O)Nc4ccc(Cl)cc4)c(=O)c23)CO1 (configuration not stated) -26.3%, CCOc1cc(/C=C2/N=C(c3ccc(C(C)(C)C)cc3)OC2=O)cc(Cl)c1OS(C)(=O)=O -6.59%, CCOc1cc2[nH]c(=S)n(CCN3CCCCC3C)c(=O)c2cc1OCC (configuration not stated) -2%, CN(C)C(CNC(=O)CCCOc1ccccc1)c1ccco1 (configuration not stated) -20%, O=C1CC(C(F)(F)C(F)(F)C(F)(F)C(F)(F)F)=Nc2ccccc2N1 5.5%, N#Cc1ccccc1CN1C(=O)S/C(=C/c2cccn2-c2cccc(C(=O)O)c2)C1=O -6.67%, O=C(Nc1ccccc1-c1nnn(CC(=O)N2CCCc3ccccc32)n1)c1cccc(Cl)c1 -7.34%, Cc1cc(C)c(S(=O)(=O)NCC2CCC(C(=O)NCc3ccc4c(c3)OCO4)CC2)c(C)c1 (configuration not stated) -7.41%, Cc1cnc(NC(=O)C2CCCC2)s1 -23.2%, CC(C)CCNC(=O)Cn1c(=O)oc2cc(S(=O)(=O)N3CC(C)CC(C)C3)ccc21 (configuration not stated) -16.6%, Cc1ccc(NC(=O)N2CCC(O)(c3cccnc3)CC2)cc1 2.21%, Cc1cccc(CCNS(=O)(=O)c2ccc(S(=O)(=O)NC3CCCC3)cc2)c1 -16.4%, Cc1ccc(S(=O)(=O)N(c2cccc(C)c2)C2CCS(=O)(=O)C2)cc1 (configuration not stated) -7%, CNC(=O)/C(=C\C=C\c1ccccc1)NC(=O)c1ccc([N+](=O)[O-])cc1 -9.26%, COc1ccc(C(=O)Nc2ccc(CN3CCOCC3)cc2)cc1 -5.41%, O=C1c2ccccc2C(=O)c2c1cccc2N1CCN(Cc2ccccc2)CC1 -20.8%, Cn1c(N)c(C(=O)COC(=O)C23CC4CC(CC(C4)C2)C3)c(=O)n(C)c1=O -3.11%

inhibition, active:
CCOC(=O)c1cc2n(c1N)-c1ccccc1C2=O 45.1%, O=C(NCCc1ccccc1)/C(=C\c1ccc([N+](=O)[O-])cc1)NC(=O)c1ccccc1 55.4%
